According to PubChem BioAssay (NCATS):
Results filed as inconclusive are left out. Active and inactive are the calls of the source. Calls come from the whole dose curve; as a rule, active = well fitted inhibition curve with a large enough effect; inconclusive = small, poorly fitted or top-dose-only effect; inactive = flat fitted curve, though single readings scatter.

Experiment: qHTS to identify inhibitors of the type 1 interferon - major histocompatibility complex class I in skeletal muscle: primary screen against the NCATS Pharmaceutical Collection (AID 1347407);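 note: luminescence of HiBiT knocked into endogenous HLA-B as interferon-induced MHC class I level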
Conditions: human skeletal muscle cells, IFN-b-induced MHC-I HiBiT luminescence, 24 h; series mostly up to 45.9 µM
In short: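 Compounds […] were added to CRISPR-engineered HLA-B-HiBiT C25cl48 human myoblasts with 4.0 ng/ml IFN-beta. After 24 hrs at 37 C, cells were lysed and HiBiT luminescence measured.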

Structure (SMILES) | outcome
O=C(Cn1ccnc1[N+](=O)[O-])NCCO | inactive
O=C(CCBr)N1CCN(C(=O)CCBr)CC1 | inactive
CC(C)c1cc2c(cc1S(=O)(=O)O)[C@@]1(C)CCC[C@@](C)(C(=O)O)[C@@H]1CC2 | inactive
CC(=O)OC[C@H]1O[C@@](COC(C)=O)(O[C@H]2O[C@H](COC(C)=O)[C@@H](OC(C)=O)[C@H](OC(C)=O)[C@H]2OC(C)=O)[C@@H](OC(C)=O)[C@@H]1OC(C)=O | inactive
CN1CC(=O)NC1=N | inactive
CCCCCCCCCCCCCCCCN | inactive
OCC(O)CS (configuration not stated) | inactive
CCc1cccc(CC)c1NC(=O)CN(CC(=O)O)CC(=O)O | inactive
CC(CN(C)C)C(C)(O)Cc1ccc(Cl)cc1 (configuration not stated) | inactive
COC(=O)N/N=C/c1c[n+]([O-])c2ccccc2[n+]1[O-] | inactive
Cc1c(C)c2c(c(C)c1OC(=O)c1cccnc1)CC[C@@](C)(CCC[C@H](C)CCC[C@H](C)CCCC(C)C)O2 | inactive
O=C(O)c1cc(=O)c2ccccc2o1 | inactive
CC1CCc2cc(F)cc3c(=O)c(C(=O)O)cn1c23 (configuration not stated) | inactive
CC1CCN(CCCC(=O)c2ccc(F)cc2)CC1 | inactive
CCCNC(C)(C)COC(=O)c1ccccc1 | inactive
Cc1cccc(C)c1NC(=O)CC12CCCN1CCC2 | inactive
O=C(O)CCCCC1CCSS1 (configuration not stated) | inactive
NC(=O)NC1NC(=O)NC1=O (configuration not stated) | inactive
O=C1CC[C@@H](C(=O)O)N1 | inactive

Structure (SMILES) | outcome
Cc1onc(-c2ccccc2)c1-c1ccc(S(N)(=O)=O)cc1 | inactive
CCc1nnc(NS(=O)(=O)c2ccc(N)cc2)s1 | inactive
CCOC(N)=O | inactive
CCOc1ccccc1O[C@H](c1ccccc1)[C@H]1CNCCO1 | inactive
CCOC(=O)OC(C)OC(=O)[C@@H]1N2C(=O)[C@@H](NC(=O)[C@H](N)c3ccccc3)[C@H]2SC1(C)C (some centres not stated) | inactive
CCOC(=O)[C@H](CCc1ccccc1)N[C@@H](C)C(=O)N1CCC[C@H]1C(=O)O | inactive
O=C(O)c1ccc(OCCCOc2ccc(C(=O)O)cc2)cc1 | inactive
NS(=O)(=O)c1cc(C2(O)NC(=O)c3ccccc32)ccc1Cl (configuration not stated) | inactive
Cc1c(NC(=O)c2cccnc2)c(=O)n(-c2ccccc2)n1C | inactive
COc1ccc(O)cc1 | inactive
NS(=O)(=O)c1cc2c(cc1C(F)(F)F)NCNS2(=O)=O | inactive
O=C(O)COC(=O)Cc1ccccc1Nc1c(Cl)cccc1Cl | inactive
C[C@@H]1CCC[C@H](C)N1 | inactive
C=CCNC(N)=S | inactive
CC(=O)Oc1cccc(C)c1 | inactive
O=S1(=O)OC(c2ccc(O)cc2)(c2ccc(O)cc2)c2ccccc21 | inactive
O=C(NCN1CCOCC1)c1cnccn1 | inactive
CCN1CC(CCN2CCOCC2)C(c2ccccc2)(c2ccccc2)C1=O (configuration not stated) | inactive
